Data from the antibiotic and cytotoxicity screens of Wong et al. (2023).
Among all 39,000 compounds or so, about 1,500 (3.8%) were called active. The sample holds actives, similar compounds and a random draw of the others, so the mix is not that of the screen.

Test system: HSkMC (human skeletal muscle cells)
Experiment: cytotoxicity call (relative viability < 0.9)
Conditions: 10 µM

Q: For `COc1ccc2c3c(n(c2c1)C)[C@@H](CO)N(Cc1cc(cc(c1)OC)OC)C[C@]13CCN(CC1)C(=O)CN1CCOCC1`, which cytotoxicity call is on record?
A: inactive

Q: With `C[C@H]1CN([C@@H](C)CO)C(=O)c2cccc(NC(=O)Nc3ccc(C(F)(F)F)cc3)c2O[C@@H]1CN(C)S(=O)(=O)c1ccc(F)cc1` as the compound, how does the cytotoxicity call read?
A: inactive

Q: How did the cytotoxicity call turn out when `CNc1ccc(-c2nc(N3CCOCC3)c3sc(CN(C)c4ncc(C(=O)NO)cn4)cc3n2)cn1` was run?
A: active

Q: `C[C@@H]1CN([C@H](C)CO)C(=O)Cc2cc(NS(=O)(=O)c3ccc(Cl)cc3)ccc2O[C@H]1CN(C)Cc1ccc(Oc2ccccc2)cc1` was tested. Which cytotoxicity call did it give?
A: active

Q: `C[C@H]1CN([C@@H](C)CO)S(=O)(=O)c2ccc(-c3cncnc3)cc2O[C@@H]1CN(C)C(=O)C1CCCCC1` was tested. Which cytotoxicity call did it give?
A: inactive

Q: Which cytotoxicity call does the source give for `C#CC1(O)CCC2C3CCC4=CCCCC4C3C(=C)CC21CC` (centres undefined) here?
A: inactive

Q: For `C[C@@H]1CN([C@@H](C)CO)C(=O)Cc2cc(NC(=O)Nc3ccc(F)cc3)ccc2O[C@H]1CN(C)Cc1ccc(C(F)(F)F)cc1`, which cytotoxicity call is on record?
A: inactive

Q: With `O=C(Nc1ccc(F)cc1)N[C@@H]1C[C@@H]2O[C@@H](CO)CC[C@@H]2O[C@@H]1CCc1ccc(-c2ccccc2)cc1` as the compound, how does the cytotoxicity call read?
A: inactive

Q: How did the cytotoxicity call turn out when `COc1ccc(cc1)CN1CC[C@]2(CC1)CN([C@@H](CO)c1[nH]c3cc(ccc3c12)OC)C(=O)CN(C)C` was run?
A: inactive

Q: Which cytotoxicity call does the source give for `C[C@H](CO)N1C[C@H](C)[C@H](CN(C)C(=O)Nc2cccc3ccccc23)Oc2c(NS(=O)(=O)c3ccc(F)cc3)cccc2C1=O` here?
A: active

Q: `O=C(Cn1cc(COc2ccc3ccccc3c2)nn1)NS(=O)(=O)c1ccccc1OC(F)(F)F` was tested. Which cytotoxicity call did it give?
A: inactive

Q: Which cytotoxicity call does the source give for `Clc1ccc(-c2nnc(Nc3ccccc3)s2)c(Cl)c1` here?
A: inactive

Q: How did the cytotoxicity call turn out when `COc1ccc(NC(=O)Nc2ccc3c(c2)CC(=O)N([C@H](C)CO)C[C@@H](C)[C@H](CN(C)Cc2ccc(C(F)(F)F)cc2)O3)cc1` was run?
A: inactive

Q: `CN1N=C2CCN(C(=O)[C@@H](COCc3ccccc3)NC(=O)C(C)(C)N)C[C@@]2(Cc2ccccc2)C1=O` was tested. Which cytotoxicity call did it give?
A: inactive

Q: How did the cytotoxicity call turn out when `C[C@@H]1CN([C@H](C)CO)C(=O)Cc2cc(NS(=O)(=O)c3ccccc3)ccc2O[C@@H]1CN(C)Cc1ccc(Cl)c(Cl)c1` was run?
A: active

Q: `C[C@@H]1CN([C@@H](C)CO)C(=O)c2cc(NC(=O)c3ccccc3)ccc2O[C@@H](C)CCCCO[C@@H]1CN(C)C(=O)NC1CCCCC1` was tested. Which cytotoxicity call did it give?
A: inactive

Q: For `C[C@H]1CN([C@@H](C)CO)C(=O)c2cc(NC(=O)Cc3cn(C)c4ccccc34)ccc2O[C@@H]1CN(C)Cc1ccc(C(=O)Nc2ccccc2N)cc1`, which cytotoxicity call is on record?
A: active

Q: How did the cytotoxicity call turn out when `COCC(=O)N1C[C@@H](C)[C@H](OC)CN(C)C(=O)c2ccc(NC(=O)Nc3cccc(F)c3)cc2OC[C@@H]1C` was run?
A: inactive

Q: Which cytotoxicity call does the source give for `C[C@H](CO)N1C[C@H](C)[C@H](CN(C)C(=O)Nc2ccc(F)cc2)OCCCC[C@H](C)Oc2ccc(NS(=O)(=O)c3ccccc3)cc2C1=O` here?
A: inactive

Q: With `C[C@@H]1CCCCO[C@@H](CN(C)C)[C@@H](C)CN([C@H](C)CO)C(=O)c2cc(NC(=O)Nc3ccc(C(F)(F)F)cc3)ccc2O1` as the compound, how does the cytotoxicity call read?
A: inactive

Q: Which cytotoxicity call does the source give for `C[C@@H]1CN([C@@H](C)CO)C(=O)c2cc(NC(=O)Nc3ccc(F)cc3)ccc2O[C@@H](C)CCCCO[C@@H]1CN(C)C(=O)C1CCCCC1` here?
A: inactive

Q: For `C[C@@H]1CN([C@H](C)CO)C(=O)c2cc(NC(=O)Cc3ccccc3)ccc2O[C@@H](C)CCCCO[C@H]1CN(C)Cc1ccc(Cl)c(Cl)c1`, which cytotoxicity call is on record?
A: active

Q: `CCCC#Cc1cnc2c(c1)C(=O)N([C@H](C)CO)C[C@@H](C)[C@H](CN(C)S(=O)(=O)c1cccc(OC)c1)O2` was tested. Which cytotoxicity call did it give?
A: inactive

Q: How did the cytotoxicity call turn out when `Cc1noc(C)c1S(=O)(=O)Nc1ccc2c(c1)CC(=O)N([C@@H](C)CO)C[C@H](C)[C@H](CN(C)Cc1ccc(-c3ccccc3)cc1)O2` was run?
A: inactive

Q: Which cytotoxicity call does the source give for `Cc1noc(C)c1S(=O)(=O)N(C)C[C@@H]1OCCCC[C@@H](C)Oc2ccc(NC(=O)Nc3ccc(F)cc3)cc2C(=O)N([C@@H](C)CO)C[C@H]1C` here?
A: inactive

Q: Which cytotoxicity call does the source give for `COc1ccc(S(=O)(=O)N(C)C[C@H]2Oc3ncc(C#CC4(O)CCCC4)cc3C(=O)N([C@H](C)CO)C[C@H]2C)cc1` here?
A: inactive

Q: `COc1cccc(S(=O)(=O)N(C)C[C@H]2Oc3ncc(Br)cc3C(=O)N([C@H](C)CO)C[C@H]2C)c1` was tested. Which cytotoxicity call did it give?
A: inactive

Q: With `C[C@@H]1CN([C@H](C)CO)C(=O)Cc2cc(NC(=O)Nc3ccccc3)ccc2O[C@H]1CN(C)Cc1ccc(C(F)(F)F)cc1` as the compound, how does the cytotoxicity call read?
A: active

Q: With `O=C(C[C@@H]1C=C[C@@H](NC(=O)CN2CCOCC2)[C@@H](CO)O1)NCc1cccc(F)c1` as the compound, how does the cytotoxicity call read?
A: inactive

Q: `C[C@@H]1CN([C@H](C)CO)C(=O)c2cc(NC(=O)Cc3cn(C)c4ccccc34)ccc2O[C@@H]1CN(C)Cc1ccc(C(=O)Nc2ccccc2N)cc1` was tested. Which cytotoxicity call did it give?
A: inactive

Q: With `COc1ccc(S(=O)(=O)Nc2ccc3c(c2)C(=O)N([C@@H](C)CO)C[C@H](C)[C@H](CN(C)C(=O)Nc2cccc4ccccc24)OCCCC[C@H](C)O3)cc1` as the compound, how does the cytotoxicity call read?
A: inactive

Q: How did the cytotoxicity call turn out when `Cc1noc(C)c1NC(=O)Nc1ccc2c(c1)C(=O)N([C@H](C)CO)C[C@H](C)[C@H](CN(C)C(=O)Nc1cccc3ccccc13)OCCCC[C@H](C)O2` was run?
A: active

Q: Which cytotoxicity call does the source give for `CC(C)NC(=O)N1Cc2cc(C(=O)NC3CCCCC3)nc(-c3cccc(-c4cccnc4)c3)c2[C@H]1CCO` here?
A: active

Q: How did the cytotoxicity call turn out when `Cc1ccc(S(=O)(=O)N(C)C[C@@H]2Oc3ccc(NC(=O)Nc4ccc(C(F)(F)F)cc4)cc3C(=O)N([C@H](C)CO)C[C@@H]2C)cc1` was run?
A: inactive

Q: How did the cytotoxicity call turn out when `C[C@H]1CN([C@@H](C)CO)C(=O)Cc2cc(NC(=O)Nc3ccc(F)cc3)ccc2O[C@@H]1CN(C)Cc1ccc(-c2ccccc2)cc1` was run?
A: inactive

Q: `C[C@H]1CN([C@@H](C)CO)C(=O)c2c(c3ccccc3n2C)-c2ccccc2CO[C@H]1CN(C)C(=O)c1cc(Cl)cc(Cl)c1` was tested. Which cytotoxicity call did it give?
A: inactive

Q: `COc1c(C)cccc1C(=O)N1CC[C@H](c2nn(CCN)c3ncccc23)C1` was tested. Which cytotoxicity call did it give?
A: inactive

Q: `COc1ccc(cc1)CN1CC[C@]2(CC1)CN([C@H](CO)c1[nH]c3cc(ccc3c12)OC)C(=O)Nc1ccc(cc1)F` was tested. Which cytotoxicity call did it give?
A: inactive

Q: Which cytotoxicity call does the source give for `C[C@@H]1CN([C@@H](C)CO)C(=O)c2cc(NC(=O)Nc3cccc4ccccc34)ccc2O[C@@H](C)CCCCO[C@@H]1CN(C)Cc1ccc(C(=O)O)cc1` here?
A: inactive
